Test results from PubChem BioAssay (EPA / NIEHS).
A structure can be active in one record and inactive in another. The source made the active and inactive calls. Rule for the calls: active = hit-call score of the fitted dose curve at least 0.9, where 1 is the maximum; inactive = score below 0.9.

These compounds were tested on Interleukin 17A (IL17A), IL17A (gene 3605) (assay: BSK_BT_xIL17A: BioMAP Diversity Plus: BT Assay for Interleukin 17A (IL17A) Biomarker Activity (AID 2284229)). Conditions: primary human B cells with PBMC.
Experimental: BSK_BT is a cell-based, multiplexed-readout assay that uses B cell and peripheral blood mononuclear cells, a human vascular primary cell co-culture, with measurements taken at 24 hours after chemical dosing in a microplate: 96-well plate.BSK_BT_xIL17A is an assay component measured in the BSK_BT assay. It measures secreted IL-17A related to regulation of gene expression using LumineX xMAP technology.Data from the assay component BSK_BT_xIL17A was analyzed at the endpoint, BSK_BT_xIL17A, in the positive analysis fitting direction relative to DMSO as the negative control and baseline of activity. Using a type of cytokine quantitation reporter, gain or loss-of-signal activity can be used to understand protein changes. To generalize the intended target to other relatable targets, this assay endpoint is annotated to the 'cytokine' intended target family, where the subfamily is 'interleukins'.
The levels of cell surface (or secreted, indicated by the prefix "s") biomarker endpoints were measured by ELISA. Overt cytotoxicity to cells in confluent adherent cultures (all systems other than the BT system) was assessed by measuring total protein levels using sulforhodamine B (SRB) staining in parallel cultures at the time of biomarker measurements, indicated as SRB endpoints. For proliferation assays for adherent cell types, individual cell types are cultured at sub-confluence and relative cell numbers quantified by SRB staining at time points optimized for each system (48 h: 3C and CASM3C systems; 72 h: BT and HDF3CGF systems; 96 h: SAg system). SRB was performed by staining cells with 0.1% SRB after fixation with 10% TCA and reading wells at 560 nm.Viability and proliferation of PBMC (T cells) was quantified by Alamar Blue reduction for the SAg and BT systems. For PBMC viability (referred to as PBMC Cytotoxicity within the assay endpoint names), cells were plated (75,000/well in a 96-well plate) and then chemical samples added for 1 h before addition of activators, SEB and TSST-1 (20 ng/mL final concentration each). Cells were incubated for 90 h. Then, Alamar Blue (20 uL/well) (Invitrogen, Cat DAL1100) was added for 6 h, and the plates were read with a fluorescence microplate reader at 546/580 nm (excitation/emission). For PBMC proliferation, cells were plated and activated as above but incubated for only 16 h prior to addition of Alamar Blue. Plates were read after 6 h.
For `O=C(O)C(F)(F)C(F)(F)C(F)(F)C(F)(F)C(F)(F)F`, the outcome was “inactive”.
For `NS(=O)(=O)C(F)(F)C(F)(F)C(F)(F)C(F)(F)C(F)(F)C(F)(F)C(F)(F)C(F)(F)F`, the outcome was “inactive” and the AC50 was 46.5 µM (active).
For `Sc1ccccc1`, the outcome was “inactive”.
In the case of `O=C(O)C(F)(F)C(F)(F)C(F)(F)C(F)(F)C(F)(F)C(F)(F)C(F)(F)C(F)(F)C(F)(F)F`, the AC50 was 37.8 µM (active) and the outcome was “inactive”.
For `Oc1c(Cl)c(Cl)c(Cl)c(Cl)c1Cl`, the outcome was “inactive”.
`O=S(=O)(O)C(F)(F)C(F)(F)C(F)(F)C(F)(F)F` was tested, and the outcome was “inactive”.
For `O=C(O)C(F)(F)C(F)(F)C(F)(F)C(F)(F)C(F)(F)C(F)(F)C(F)(F)C(F)(F)F`, the outcome was “inactive”.
`O=S(=O)(O)C(F)(F)C(F)(F)C(F)(F)C(F)(F)C(F)(F)C(F)(F)F` was tested, and the outcome was “inactive”.
